ELG1 genotoxic: inducers of genotoxicity in HEK293T ELG1-luciferase cells. HEK293T ELG1-luciferase reporter, luminescence, 16 h. Potency, µM (series often up to 46 µM), for inactives: top-dose activity change, positive = activation, hits mostly activators. 1.3% of 330,000 active; note: % of control where 0% means no effect; nearly all actives have a fitted effect of over 60% in size
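Reporter readout depends on ELG1 protein level, which increases with genetic stress. After 16 hr compound exposure at 37 °C, luciferase activity was quantified using ONE-Glo.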
p53 reactivator: re-activators of mutant p53 | H1299 p53-A138V BP100-luciferase reporter, luminescence, 24 h | Potency, µM (doses to about 92.2 µM), inactives show at the top dose activity change, positive = activation, most hits filed as activators | 0.063% of 320,000 active | AID 504706; note: % of control where 0% means no effect; nearly all actives have a fitted effect of over 45% in size
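H1299 (p53-null), stable ts p53-A138V + BP100-Luc; 1000 cells/well, Opti-MEM/10% FBS; cpd 4 pt, 1:5; 24 h, 37 deg C, 5% CO2; detection reagent 10 min RT; luminescence.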
NPC1 prom act: NPC1 promoter activation | Huh7 NPC1 promoter luciferase reporter, 24 h | Potency, µM (top dose mostly 9.22 µM), for the others: top-dose activation, most hits filed as activators | 2.4% of 320,000 active | AID 485313; note: % of control where 0% means no effect; nearly all actives have a fitted effect of over 60% in size
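Luminescence read-out of NPC1 promoter-driven luciferase in stably transfected Huh7 cells; compounds delivered in DMSO and left 24 h at 37C, 5% CO2, qHTS titration format.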
Rab9 promoter act: activators of Rab9 promoter | AID 485297 | 2.8% of 320,000 active | Potency, µM (series often up to 9.22 µM), inactives show top-dose activation, negative = inhibition, hits mostly activators | Huh7 Rab9 promoter-luciferase reporter, luminescence, 24 h; note: % of control where 0% means no effect; nearly all actives have a fitted effect of over 60% in size
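Huh7 cells stably carrying Rab9 promoter–luciferase reporter, plated 1500 cells/well, compound added after 2 h and incubated 24 h at 37 °C; luciferase luminescence then read after 10 min with detection reagent.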
SMN2 splice enh: SMN2 splice variant enhancement. HEK293 SMN2-luciferase splicing reporter, luminescence, 30-36 h. Potency, µM (highest dose often 46.1 µM), without a hit: top-dose activity change, positive = activation, most hits filed as activators. 2.8% of 210,000 active. AID 1458; note: % of control where 0% means no effect; nearly all actives have a fitted effect of over 55% in size
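HEK293 cells carry an SMN2 minigene-luciferase reporter in which exon 7 inclusion puts luciferase in frame. Cells were seeded at 2000 cells/well, attached for 10-12 hours, then exposed to compounds for 30-36 hours at 37C before ONE-Glo luminescence.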
FLuc counter: firefly luciferase modulation, counter-screen for miR-21 project | purified FLuc, Km substrates, luminescence inhibition | Potency, µM (series often up to 57.5 µM), for the others: at the top dose activity change, negative = inhibition, most hits filed as inhibitors | 6.9% of 360,000 active | AID 588342;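 note: plate controls were vehicle for no effect and reference inhibitor for full effect; nearly all actives have a fitted effect of over 55% in size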
Target sequence (P08659 whole entry, looked up): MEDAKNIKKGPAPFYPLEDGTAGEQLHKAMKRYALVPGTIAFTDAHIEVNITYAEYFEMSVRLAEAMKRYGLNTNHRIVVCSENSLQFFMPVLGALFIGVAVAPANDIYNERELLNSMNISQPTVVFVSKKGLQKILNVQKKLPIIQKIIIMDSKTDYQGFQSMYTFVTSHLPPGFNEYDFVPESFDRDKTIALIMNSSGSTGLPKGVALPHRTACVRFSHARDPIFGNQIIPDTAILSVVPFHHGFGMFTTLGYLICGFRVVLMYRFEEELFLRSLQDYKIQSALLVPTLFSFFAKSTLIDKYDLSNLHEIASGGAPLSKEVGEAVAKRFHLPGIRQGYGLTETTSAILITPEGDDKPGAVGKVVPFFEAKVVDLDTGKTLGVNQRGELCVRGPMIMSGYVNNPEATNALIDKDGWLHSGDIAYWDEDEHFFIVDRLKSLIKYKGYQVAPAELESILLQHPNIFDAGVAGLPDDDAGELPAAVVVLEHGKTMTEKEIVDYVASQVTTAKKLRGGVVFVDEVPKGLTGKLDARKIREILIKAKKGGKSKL
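Purified P. pyralis luciferase (10nM final) with 10uM D-luciferin and 10uM ATP (Km levels) in 50mM Tris acetate pH 7.5, 10mM Mg acetate, 0.01% Tween-20, 0.05% BSA; qHTS 6-point titration, ~60 µM downward; luminescence read.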
* = called active by the depositor. Compounds with a hit are over-represented: about 7.4% of the library has one in this group of screens. Calls come from the whole dose curve; as a rule, active = well fitted curve in the direction sought with a large enough effect; inconclusive = small, poorly fitted or top-dose-only effect, or another doubt; inactive = no such curve, though single readings can be large; an effect the other way counts as inactive or inconclusive. Potency is the fitted concentration of half-maximal effect.

For CCN(C(=O)COC(=O)c1cn(-c2ccccc2)nc1-c1ccccc1)C1CCS(=O)(=O)C1 (centres undefined) the results were ELG1 genotoxic 4.8%, p53 reactivator -2.8%, NPC1 prom act -3.4%, Rab9 promoter act -0.8%, SMN2 splice enh 10.5% and FLuc counter 23.9µM*.
COCC(=O)Nc1nc(-c2ccc([N+](=O)[O-])cc2)cs1 was read as ELG1 genotoxic -0.3%, p53 reactivator 3.4%, NPC1 prom act 0.3%, Rab9 promoter act inconclusive, SMN2 splice enh 3.2% and FLuc counter -4.9%.
Screening O=C(Nc1ccccc1)c1ccn[nH]1 returned ELG1 genotoxic inconclusive, p53 reactivator 9.1%, NPC1 prom act 3.55µM*, Rab9 promoter act 2.51µM*, SMN2 splice enh 12.6µM* and FLuc counter 10.7µM*.
For COc1cccc(CCc2ccccc2OCC[C@@H]2C[C@@H](O)CN2C)c1 the results were SMN2 splice enh -37.6%.
For O=C(c1cn(-c2ccccc2)nc1-c1ccccc1)N1CCOCC1 the results were ELG1 genotoxic -3.4%, p53 reactivator 1.2%, NPC1 prom act -1.3%, Rab9 promoter act 2.1%, SMN2 splice enh -21.0% and FLuc counter inconclusive.
`Cc1nc(NC(=O)c2cccnc2)ccc1Br` gave ELG1 genotoxic inconclusive, p53 reactivator 29.8%, NPC1 prom act 15.8%, Rab9 promoter act 22.5%, SMN2 splice enh 0.2% and FLuc counter -18.2%.
`Cc1ccc2nc3c(cc(C(=O)NCc4ccco4)c(=N)n3C(C)C)c(=O)n2c1` gave SMN2 splice enh 6.3% and FLuc counter -1.6%.
COCCn1c(C)cc(C(=O)CSc2ccc(NC(C)=O)cc2)c1C was read as ELG1 genotoxic inconclusive, p53 reactivator 3.8%, NPC1 prom act inconclusive, Rab9 promoter act 2µM*, SMN2 splice enh -42.0% and FLuc counter inconclusive.
Screening Cc1ccnc(NC(=O)Nc2ccc(F)cc2)c1 returned ELG1 genotoxic inconclusive, p53 reactivator 22.0%, NPC1 prom act 1.41µM*, Rab9 promoter act 0.562µM*, SMN2 splice enh 12.6µM* and FLuc counter 1.9µM*.
`CN(C)S(=O)(=O)c1cccc(NC(=O)c2cc3ccccc3o2)c1` gave ELG1 genotoxic 6.5%, p53 reactivator 16.8%, NPC1 prom act 29.6%, Rab9 promoter act inconclusive, SMN2 splice enh 3.1% and FLuc counter 8.49µM*.
`Cc1cccc2nc(CSc3nnnn3-c3ccccc3)cn12` gave ELG1 genotoxic 2.6%, p53 reactivator 2.1%, NPC1 prom act -2.7%, Rab9 promoter act 2.5%, SMN2 splice enh 0.9% and FLuc counter 1.4%.
COc1ccc(C(=O)CSc2nccn2C)cc1 was read as ELG1 genotoxic 23.1µM*, p53 reactivator inconclusive, NPC1 prom act 2.82µM*, Rab9 promoter act 3.55µM* and FLuc counter 16.9µM*.
For COc1ccc(S(=O)(=O)Nc2cccc(-c3ccc(N4CCCC4)nn3)c2)cc1F the results were FLuc counter 13.5µM*.
For COC(=O)N=Nc1c(O)[nH]c2ccc(Br)cc12 the results were ELG1 genotoxic -5.5%, p53 reactivator 0.4%, NPC1 prom act 11.8%, Rab9 promoter act 14.2% and FLuc counter -8.3%.
CC1CCCCC12NC(=O)N(CC(=O)N1CCN(C(=O)c3cccs3)CC1)C2=O (centres undefined) was read as ELG1 genotoxic 2.3%, p53 reactivator 6.1%, NPC1 prom act -3.4% and Rab9 promoter act 1.5%.
`O=C(/C=N/NC(=O)c1ccccc1Br)c1ccccc1` gave ELG1 genotoxic 6.1%, p53 reactivator 11.4%, NPC1 prom act 6.5%, Rab9 promoter act 19.8%, SMN2 splice enh 7.3% and FLuc counter 9.53µM*.
For Cc1ccc(NC(=O)CNC(=O)c2cccs2)c(O)c1 the results were ELG1 genotoxic 2.2%, p53 reactivator 8.2%, NPC1 prom act 0.6%, Rab9 promoter act 9.6% and FLuc counter 2.9%.
COC1=CC(=O)C(O)=C/C1=C\C=C\c1ccccc1 was read as SMN2 splice enh -20.3%.
`CCC1=C2CC[C@H]3C(=O)N(CC(=O)OC)C(=O)[C@H]3[C@H]2[C@@]2(C)C(=O)N(CC3CC3)C(=O)N2C1=O` gave SMN2 splice enh 6.3%.
Screening Cc1cc(C)cc(Nc2cc(C(=O)NCc3ccccc3)c3ccccc3n2)c1 returned SMN2 splice enh -8.9% and FLuc counter 4.78µM*.
`COc1ccc(NC(=O)N2CCOCC2)cc1` gave ELG1 genotoxic 1.4%, NPC1 prom act 2.3%, Rab9 promoter act 6.6% and FLuc counter -0.6%.
For COc1cc(C2Nc3cccc4cccc(c34)N2)ccc1OC(C)=O the results were ELG1 genotoxic 3.7%, p53 reactivator -4.2%, NPC1 prom act -0.3%, Rab9 promoter act 14.7%, SMN2 splice enh 0.1% and FLuc counter 12µM*.
For COc1ccc2cc(-c3ccn[nH]3)ccc2c1 the results were ELG1 genotoxic 5.8µM*, p53 reactivator inconclusive, NPC1 prom act 2.24µM*, Rab9 promoter act 1.78µM* and FLuc counter 1.35µM*.
Screening COc1cc(O)oc1C=Nc1ccc(Cl)cc1 returned ELG1 genotoxic 0.5%, p53 reactivator 7.7%, NPC1 prom act -3.7%, Rab9 promoter act 0.0%, SMN2 splice enh -5.8% and FLuc counter -11.9%.
Screening O=S(=O)(NCc1nc2cccnc2n1Cc1ccccc1)c1ccc2c(c1)CCCC2 returned FLuc counter -0.5%.
For COc1cc(Br)c(/C=C(\C#N)c2nc3ccccc3[nH]2)cc1OC the results were SMN2 splice enh 27.5% and FLuc counter 8.49µM*.
`CN(Cc1nccs1)C(=O)c1ccc2nc(Cc3ccccc3F)oc2c1` gave ELG1 genotoxic -2.3%, p53 reactivator 2.0%, NPC1 prom act 0.7%, Rab9 promoter act 0.0% and FLuc counter 2.9%.
CC1Cc2ccccc2N1C(=O)CSc1nnc(-c2ccccc2Cl)o1 (centres undefined) was read as FLuc counter -14.9%.
Cc1cc(C)cc(C(=O)Nc2cccc(NC(=O)c3ccco3)c2)c1 was read as ELG1 genotoxic -1.8%, p53 reactivator -6.3%, NPC1 prom act 3.3%, Rab9 promoter act -2.8% and FLuc counter inconclusive.
For Cc1cc([N+](=O)[O-])nn1Cc1ccc(C(=O)N/N=C/c2ccc(N(C)C)cc2)cc1 the results were ELG1 genotoxic 4.2%, p53 reactivator 4.8%, NPC1 prom act -4.2%, Rab9 promoter act -6.2% and FLuc counter 9.53µM*.
